This is an account of results in PubChem BioAssay (NCI).

About 83,000 compounds went through this panel and 20% of them were active in at least one assay; those are over-represented in the sample as a whole.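 48-hour exposure, single concentration, 96-well plates; percent growth endpoint where 0 means no net growth. Active: below 10.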 Values without a mark were called inactive. The source made the active and inactive calls.

Some test systems named below: HCT-15 colon; HT29 colon; SNB-75 CNS; SNB-19 CNS; PC-3 prostate; SK-MEL-5 melanoma; UACC-62 melanoma; LOX IMVI melanoma; SK-MEL-28 melanoma.
Experiment in all cases: NCI-60 one-dose screen, 48 h (100 = growth as untreated, 0 = no growth, -100 = all killed)
Holding throughout (details): 10 µM unless noted

Consider `C#C[C@@]1(O)[C@@H](CO)O[C@@H](n2cc(C(F)(F)F)c3c(N)ncnc32)[C@@H]1O`, for which the growth in the experiment on HCT-15 colon was 3.11% (active); in the experiment with HT29 colon, 0.254% (active); in the experiment with SNB-75 CNS it was -54.8% (active); with SNB-19 CNS, 10.7%; in the experiment with PC-3 prostate, 14%; in the experiment on SK-MEL-5 melanoma, -65.5% (active). Besides, the growth was -1.29% (active) with UACC-62 melanoma, -23.6% (active) with LOX IMVI melanoma and 28.1% in the experiment with SK-MEL-28 melanoma.

In the case of `CCn1c(SC)nnc1-c1cc2c([nH]c3ccccc32)c(-c2cccc(O)c2)n1`, the growth in the experiment on HCT-15 colon is 20.4%; with HT29 colon, 50.7%; with SNB-75 CNS it was -23.1% (active); in the experiment with SNB-19 CNS, 52.8%; with PC-3 prostate it was 24.6%; with SK-MEL-5 melanoma, -16.2% (active). The growth in the experiment with UACC-62 melanoma is 36.7%; in the experiment on LOX IMVI melanoma, 16.5%; in the experiment with SK-MEL-28 melanoma it was 41.3%.

For `CCOC(=O)c1cnc2c(OC)ccc(OC)c2c1Cl`, the growth in the experiment on HCT-15 colon is 107%; with HT29 colon it was 117%; in the experiment on SNB-75 CNS it was 82.7%; with SNB-19 CNS, 114%; in the experiment on PC-3 prostate, 93.6%; with SK-MEL-5 melanoma it was 107%. Besides, the values for the growth in the experiment on UACC-62 melanoma, in the experiment with LOX IMVI melanoma and in the experiment with SK-MEL-28 melanoma were 109%, 91.1% and 120%, respectively.

Consider `Cc1cc(Nc2ccc(Cl)c(Cl)c2)nc(N)n1`, for which the growth with HCT-15 colon is 97.3%; in the experiment with HT29 colon, 86.9%; with SNB-75 CNS it was 72.3%; in the experiment with SNB-19 CNS it was 107%; in the experiment with PC-3 prostate it was 89.6%; with SK-MEL-5 melanoma, 83.9%. Also, the values for the growth with UACC-62 melanoma, with LOX IMVI melanoma and with SK-MEL-28 melanoma were 89.1%, 100% and 101%, respectively.

Take `COc1cc(C(=O)C[n+]2ccccc2)ccc1OC(C)=O`: the growth is 103% with HCT-15 colon; 108% in the experiment with HT29 colon; 87.6% in the experiment with SNB-75 CNS; 98.6% with SNB-19 CNS; 89.9% in the experiment with PC-3 prostate; 98% in the experiment on SK-MEL-5 melanoma. Besides, the values for the growth in the experiment with UACC-62 melanoma, with LOX IMVI melanoma and with SK-MEL-28 melanoma were 97.1%, 101% and 107%, respectively.

For the molecule `Nc1ncnc2c1c(-c1ccc(Oc3ccccc3)cc1)nn2C[C@H]1SSC[C@@H]1O`, the growth is 65.7% with HCT-15 colon; 5.36% (active) with HT29 colon; 37.3% in the experiment on SNB-75 CNS; 66.5% in the experiment on SNB-19 CNS; 64% in the experiment on PC-3 prostate; -73.9% (active) in the experiment on SK-MEL-5 melanoma. Besides, the growth with UACC-62 melanoma was -66.7% (active); with LOX IMVI melanoma, 11.9%; in the experiment on SK-MEL-28 melanoma, -29.4% (active).

As to `CC1(C)Cc2c(Br)c(Br)c(Br)c(OCC(O)CN3CCN(c4ccccn4)CC3)c2O1` (stereo unspecified), the growth in the experiment on HCT-15 colon was 79.7%; in the experiment with HT29 colon, 69.7%; in the experiment with SNB-75 CNS it was 187%; with SNB-19 CNS it was 101%; in the experiment with PC-3 prostate, 48.5%; in the experiment on SK-MEL-5 melanoma, 63.5%. Besides, the growth in the experiment with UACC-62 melanoma is 92.9%; in the experiment on LOX IMVI melanoma it was 68.6%; with SK-MEL-28 melanoma, 115%.

Turning to `S=c1n(CNc2ccc(Cl)nn2)nc(-c2cc(Cl)cc(Cl)c2Cl)n1/N=C/c1ccc(Cl)cc1`, the growth in the experiment with HCT-15 colon was 117%; with HT29 colon, 118%; with SNB-75 CNS, 98.5%; with SNB-19 CNS, 102%; in the experiment on PC-3 prostate it was 82.6%; in the experiment with SK-MEL-5 melanoma, 90.9%. In addition, the growth in the experiment with UACC-62 melanoma was 90.4%; in the experiment on LOX IMVI melanoma, 94.5%; in the experiment with SK-MEL-28 melanoma, 105%.

For the molecule `COc1cc(NC(=O)c2cc(OC)c3ccn(C)c3c2)cc2c1C[C@]1(C)CC[C@@H](O)C(C)(C)[C@H]1O2`, the growth is 58.1% in the experiment with HCT-15 colon; 61.7% in the experiment with HT29 colon; 42.2% with SNB-75 CNS; 72.9% with SNB-19 CNS; 41.7% in the experiment with PC-3 prostate; 42% in the experiment on SK-MEL-5 melanoma. For the same molecule, the growth in the experiment on UACC-62 melanoma is 53.5%; in the experiment on LOX IMVI melanoma, 19.9%; in the experiment on SK-MEL-28 melanoma, 36.9%.

`CCCCOc1c(N)cc(Cl)cc1C(=O)OCCN(CC)CC`: the growth in the experiment on HCT-15 colon was 111%; in the experiment with HT29 colon, 74.8%; in the experiment on SNB-75 CNS, 101%; in the experiment on SNB-19 CNS, 101%; in the experiment on PC-3 prostate, 80.9%; in the experiment on SK-MEL-5 melanoma it was 102%. Besides, the growth with UACC-62 melanoma is 96.7%; with LOX IMVI melanoma it was 103%; in the experiment with SK-MEL-28 melanoma it was 114%.

For `S=c1ssnc1-c1ccccn1`, the growth in the experiment with HCT-15 colon was 14.1%; in the experiment on HT29 colon, 33.6%; with SNB-75 CNS it was 36.6%; in the experiment on SNB-19 CNS, 47.8%; in the experiment on PC-3 prostate it was 32.9%; in the experiment with SK-MEL-5 melanoma, 16.7%. Moreover, the figures for the growth in the experiment with UACC-62 melanoma, in the experiment with LOX IMVI melanoma and in the experiment on SK-MEL-28 melanoma were 34.5%, 6.73% (active) and 52.2%, respectively.

Take `COc1ccc(N)c(S)c1`: the growth in the experiment on HCT-15 colon is 97%; in the experiment with HT29 colon, 100%; in the experiment on SNB-75 CNS, 84.6%; in the experiment with SNB-19 CNS, 100%; in the experiment with PC-3 prostate, 73.4%; in the experiment on SK-MEL-5 melanoma it was 91.5%. For the same molecule, the values for the growth with UACC-62 melanoma, in the experiment on LOX IMVI melanoma and with SK-MEL-28 melanoma were 93.5%, 92.3% and 113%, respectively.

Consider `COc1ccc2c(c1)OC(N)=C(C#N)C2c1ccc(F)cc1` (stereo unspecified), for which the growth in the experiment with HCT-15 colon is 21.9%; in the experiment with HT29 colon, 5.87% (active); in the experiment with SNB-75 CNS, 8.49% (active); with SNB-19 CNS it was 30.1%; in the experiment on PC-3 prostate, 27.9%; with SK-MEL-5 melanoma, 22.6%. For the same molecule, the growth in the experiment with UACC-62 melanoma is 29.7%; with LOX IMVI melanoma, 39.1%; in the experiment on SK-MEL-28 melanoma it was 65%.

As to `COc1ccc2c(c1)OC(N(C(C)=O)C(C)=O)=C(C#N)C2c1ccc(F)cc1` (stereo unspecified), the growth in the experiment on HCT-15 colon is 24.9%; in the experiment on HT29 colon, 8.69% (active); in the experiment on SNB-75 CNS it was 8.71% (active); with SNB-19 CNS it was 28.6%; with PC-3 prostate, 21.9%; in the experiment with SK-MEL-5 melanoma, 18.9%. The growth with UACC-62 melanoma is 34.5%; in the experiment with LOX IMVI melanoma, 47.7%; in the experiment on SK-MEL-28 melanoma, 64.4%.

For `Clc1ccc2c(c1)nnn1c3ncccc3c(Br)c21`, the growth in the experiment on HCT-15 colon is 101%; in the experiment with HT29 colon, 93.8%; in the experiment with SNB-75 CNS, -3.76% (active); in the experiment with SNB-19 CNS, 89%; with PC-3 prostate it was 78.6%; with SK-MEL-5 melanoma, 77.3%. For the same molecule, the growth was 58.3% in the experiment on UACC-62 melanoma, 77.5% in the experiment on LOX IMVI melanoma and 109% in the experiment on SK-MEL-28 melanoma.

`CC(=O)c1ccc2c(c1)C1C=CCC1[C@H](c1cc3c(cc1Br)OCO3)N2` (stereo partly specified): the growth with HCT-15 colon was 18.4%; in the experiment with HT29 colon it was 4.15% (active); in the experiment with SNB-75 CNS, 30.6%; in the experiment on SNB-19 CNS, 44.6%; in the experiment with PC-3 prostate, 20.9%; with SK-MEL-5 melanoma, 9.13% (active). The growth in the experiment with UACC-62 melanoma is 34.6%; in the experiment with LOX IMVI melanoma it was -35.6% (active); in the experiment with SK-MEL-28 melanoma, 72.7%.

In the case of `CCCC(C)(C)COC(=O)c1cccc(N)c1`, the growth was 113% in the experiment with HCT-15 colon; 78.5% with HT29 colon; 94.5% with SNB-75 CNS; 106% in the experiment on SNB-19 CNS; 78.1% in the experiment on PC-3 prostate; 102% in the experiment on SK-MEL-5 melanoma. In addition, the growth in the experiment with UACC-62 melanoma is 96.6%; in the experiment on LOX IMVI melanoma it was 101%; in the experiment on SK-MEL-28 melanoma, 117%.

`CCC(N)(C(=O)O)c1ccc(F)cc1` (stereo unspecified): the growth was 104% in the experiment on HCT-15 colon; 94.9% in the experiment on HT29 colon; 113% in the experiment with SNB-75 CNS; 107% in the experiment on SNB-19 CNS; 81.4% in the experiment on PC-3 prostate; 99.9% with SK-MEL-5 melanoma. Besides, the values for the growth in the experiment with UACC-62 melanoma, in the experiment with LOX IMVI melanoma and in the experiment on SK-MEL-28 melanoma were 112%, 96% and 112%, respectively.

In the case of `CN(C)c1ccc(/C=c2\s/c(=C\C(=O)C(C)(C)C)[nH]c2=O)cc1`, the growth is 95.5% in the experiment with HCT-15 colon; 91% with HT29 colon; 94.3% with SNB-75 CNS; 97.5% in the experiment on SNB-19 CNS; 85.2% in the experiment on PC-3 prostate; 101% in the experiment with SK-MEL-5 melanoma. Moreover, the growth in the experiment on UACC-62 melanoma was 95.3%; in the experiment on LOX IMVI melanoma it was 87.1%; in the experiment on SK-MEL-28 melanoma, 104%.
